Values joined by “and” are separate entries in the source; they are usually repeats but may differ in a detail not shown here. Identical values can stand only once. The panel holds about 83,000 compounds, 20% with a hit somewhere; the sample as a whole holds those more often.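 Results are percent growth after 48 hours of single-concentration exposure. 100 means growth as in untreated cells, lower positive values show inhibition; negative values down to -100 show cell death.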 A number with no mark means an inactive call. Active and inactive are the calls of the source.

For 39 compounds, growth results are on record in PubChem BioAssay (NCI).

For the first test, the system named is EKVX NSCLC. As to the kind of experiment: NCI-60 one-dose screen, 48 h (100 = growth as untreated, 0 = no growth, -100 = all killed). The settings on record: 10 µM. How it is done: Growth inhibition of the EKVX human Non-Small Cell Lung tumor cell line is measured as a screen for anti-cancer activity. Cells are grown in 96 well plates and exposed to the test compound for 48 hours. Compounds are tested at a single concentration, which is 10^-5 M for most compounds. The reported endpoint is percent growth (GI% or GIPRCNT), where numbers from 0 - 100% represent growth inhibition, and numbers from -100% - 0 represent cell death. For example, a value of 40 represents 60% growth inhibition. A value of 0 means no net growth occurred over the course of the experiment. A value of -40 indicates 40% of cells at the beginning of the experiment died by the end of the experiment. A value of -100 means all cells are dead at the end of the experiment.
NCI-60 Human Tumor Cell Lines Screen was performed using the standard one-dose NCI protocol, which is described in more detail at https://dtp.cancer.gov/discovery_development/nci-60/default.htm.
Compounds with GIPRCNT values below 10 were considered active. Activity score was based on GIPRCNT using the following formula: […]
Score is 0 for GIPRCNT values of 100 or above, 50 for GIPRCNT values of 0, and 100 for GIPRCNT values of -100.
On to `CCN(Cc1ccccc1)c1ccc(/C=C2\COc3ccccc3C2=O)cc1`, for which the growth is 102%.

The same test, now with this note: 10 µM unless noted.
As to `COc1ccc(-c2nc(Cl)c3c(C)nn(-c4ccc(F)cc4)c3n2)cc1`, the growth was 111%.
Same read-out and setting: in the case of `Nc1ccccc1SC(CC(=O)c1ccccc1)c1ccc([N+](=O)[O-])cc1` (stereo not given) it was 97.1%.
On to `N#C/C(=C\c1ccccc1Cl)c1cc2ccccc2[nH]1`, for which the growth is 77.1%.
The same measure, in the same setting: in the case of `Nc1nc(N)c2c(n1)NC(c1ccc(Cl)cc1)CC(c1cccc(Nc3ccncc3)c1)=N2` (stereo not given) it was 62.1%; in that of `CN(C)C(=O)c1cc2cnc(Nc3ccc(-c4csc5c(=S)cc(N6CCOCC6)oc45)cc3)nc2n1C1CCCC1`, 12.1%.
With `O=c1cc(N/N=C/c2ccc(F)cc2)c2cc(Cl)ccc2[nH]1`, the growth was 74.2%.
With `CCOC(=O)C(=CCC(C)C)C(=O)OCC`, the growth was 112%.
As to `O=C(/C=C\c1ccc(Cl)c(Cl)c1)c1ccccc1`, the growth is 89.3%.
Consider `COc1cc2cc(NCc3ccncc3)nc(C)c2cc1OC`, for which the growth is 96.3%.
`COc1ccc(-c2cc(-c3cccc(Cl)c3)c(C#N)c(=O)[nH]2)c(OC)c1`: the growth is 95.2%.
On the same count and under the same terms, to `O=Nc1c(O)ccc2ccccc12` belongs 91.4%.
With `CCCn1nc(C(=O)N2CCCCC2)c2c1CCC(N1CCC(c3ccncc3)CC1)C2` (stereo not given), the growth is 100%.
As to `CCCN1C(=O)/C(=c2\sc3n(c2=O)C2C(NN=3)N(CC)C(=O)N2CC)c2ccccc21` (stereo not given), the growth was 52.4%.
Turning to `CC1=C2[C@@H](CC1)[C@]1(C)O[C@@](C(C)C)(C[C@H]1OC(=O)CO)[C@H]2OC(=O)C1CC1c1ccccc1` (stereo not given in full), the growth was 93.8%.
The same measure, in the same setting: to `COc1cc2ncnc(Nc3ccc(F)c(Cl)c3)c2cc1OCC(=O)N1CCCCC1` belongs 63.5%; to `NC(=O)c1c(NC(=O)/C=C/c2cccs2)sc2c1CCC(=O)C2`, 40.4%.
For the compound `CN(C)c1ccc2nc3ccc(=O)cc-3sc2c1`, the growth was 41.3%.
Same read-out and setting: to `CCN(CC)CCCN1C(=O)c2c(c(C)c3c(oc4cc(OC)ccc43)c2C)C1=O` belongs 99.3%; to `O=C(CCN1CCOCC1)Nc1cccc(-n2cc(-c3ccncc3)c(-c3ccc(Cl)c(O)c3)n2)c1`, 55.7%; to `CCNC(=O)Oc1ccc(/C(=C(/C)Cc2ccc(OC)cc2)c2ccc(OCCN(CC)CC)cc2)cc1`, 69.6%.
The same measure, in the same setting: to `CC(=O)N1N=C(c2ccc(Nc3nc(Nc4ccc(F)cc4)nc(Nc4ccc(F)cc4)n3)cc2)CC1c1ccccc1` (stereo not given) belongs 105%; to `CN1CCN(Cc2ccc(NC(=O)c3nc4ccc5[nH]ncc5c4c4c3CCCC4)cc2C(F)(F)F)CC1`, 37.2%.
For the compound `COc1ccc(-c2ccc(-c3ccc(C(=N)N)cn3)s2)cc1Cl`, the growth was -58.4% (active).
The same measure, in the same setting: to `CC[C@@H]1NC(=O)[C@H]([C@H](O)[C@H](C)C/C=C/c2ccc(CN3C(=O)C(C)=C(C)C3=O)cc2)N(C)C(=O)[C@H](C(C)C)N(C)C(=O)[C@H](CC(C)C)N(C)C(=O)[C@H](CC(C)C)N(C)C(=O)[C@@H](C)NC(=O)[C@H](C)NC(=O)[C@H](CC(C)C)N(C)C(=O)[C@H](C(C)C)NC(=O)[C@H](CC(C)C)N(C)C(=O)CN(C)C1=O` belongs 49.1%.
Consider `COc1ccc(C(=O)c2ccc(OC)c(OC)c2OC)cc1`, for which the growth was 48.1% and 39%.
Still for that read-out and setting: in the case of `OB(O)c1ccsc1-c1nc2ccc3[nH]ncc3c2c2c1CCCC2` it was 34.7%.
Still for that read-out and setting: to `Cc1nonc1-c1ccc2c(c1)OCO2` belongs 90% and 104%.
Still for that read-out and setting: in the case of `O=c1c(/C=C/c2ccco2)nnc2sc(Nc3ccc(Cl)cc3)nn12` it was 90.9%.
Consider `ON=C1CCCCCCCC1`, for which the growth is 108%.
Regarding `C=C1C(=O)O[C@H]2[C@H]1CC/C(CNS(=O)(=O)c1ccc3ccccc3c1)=C\CC[C@@]1(C)O[C@@H]21`, the growth was 66.6%.
As to `O=C(NNc1ccccc1)c1ncc[nH]1`, the growth is 60.2%.
Consider `Cc1cc(N2CCCCC2)nc(NCc2cc(Nc3ccnc4cc(Cl)ccc34)ccc2F)n1`, for which the growth is 38.6%.
Same read-out and setting: in the case of `CCCCCCCCn1ccc2cc(NC(=O)CN3CCN(c4nc(C)cc(N5CCCCC5)n4)CC3)ccc21` it was 79.4%.
Turning to `NCCOCCOc1ccccc1`, the growth is 106%.
For the compound `CCCO/N=C/c1ccccn1`, the growth is 108% and 96.8%.
Take `COc1cc(C(=O)c2ccccc2C(=O)O)c(OC)c2c1CCCC2`: the growth was 87.7%.
Same read-out and setting: to `CCC(=O)Oc1cc(Cl)c(Cl)cc1Cl` belongs 102%; to `O=C1OCC2=C1C(c1cccc(C(F)(F)F)c1)c1cc3c(cc1N2CCO)CCC3` (stereo not given), 40.7%.

Still in this test, the particulars now being: 100 µM.
As for `CCN(Cc1ccccc1)c1ccc(/C=C2\COc3ccccc3C2=O)cc1`, the growth was 36.9%.
